“And” between values parts separate entries of the source, which are not always exact repeats. Equal entries are not always repeated. Results filed as inconclusive are left out. More than one record can exist for a structure, and the calls need not agree. The source made the active and inactive calls. How the source made its calls, unless noted: active means hit-call score of the fitted dose curve at least 0.9, where 1 is the maximum; inactive means score below 0.9.
How the values were obtained:
[1] = molecular target: human RAR-related Orphan Receptor beta (RORb), RORB (gene 6096) (UniProt Q92753); assay: ATG_RORb_TRANS: Attagene TRANS-FACTORIAL HepG2 Assay for human RAR-related Orphan Receptor beta (RORb) (AID 2283010; active means hit-call score of the fitted dose curve at least 0.9, where 1 is the maximum)
Outline: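 Multiplexed transcription-factor reporter assay: HepG2 cells transiently carrying NR-Gal4/GAL4-UAS constructs, 24 h treatment, mRNA quantified by RT-PCR plus capillary electrophoresis fluorescence; activity scored as induction over DMSO.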

[2] = molecular target: human RAR-related Orphan Receptor gamma (RORg), RORC (gene 6097) (UniProt P51449); assay: ATG_RORg_TRANS: Attagene TRANS-FACTORIAL HepG2 Assay for human RAR-related Orphan Receptor gamma (RORg) (AID 2283011; active means hit-call score of the fitted dose curve at least 0.9, where 1 is the maximum)
Outline: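 Transient MRTU transfection of HepG2 (TRANS format, exogenous NR-Gal4 chimera). 24 h dosing. Total RNA → oligo(dT) RT → PCR → 6-FAM labelling → HpaI cut → CE. Gain vs DMSO.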

[3] = molecular target: Retinoic acid receptor RXR-alpha (Homo sapiens) (UniProt P19793); assay: ATG_RXRa_TRANS: Attagene TRANS-FACTORIAL HepG2 Assay for human Retinoid X Receptor alpha (RXRa) (AID 2283012; active means hit-call score of the fitted dose curve at least 0.9, where 1 is the maximum)
Outline: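 Chimeric NR-GAL4 trans-activation in HepG2, 24 h treatment; reporter transcripts quantified by fluorescence on capillary electrophoresis, analysed for upward change from DMSO.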

[4] = molecular target: human Thyroid Receptor alpha (THRa1), THRA (gene 7067) (UniProt P10827); assay: ATG_THRa1_TRANS: Attagene TRANS-FACTORIAL HepG2 Assay for human Thyroid Receptor alpha (THRa1) (AID 2283014; active means hit-call score of the fitted dose curve at least 0.9, where 1 is the maximum)
Outline: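 Transient HepG2 transfection, NR-Gal4 chimera driving GAL4-UAS reporters; 24 h compound exposure; total RNA, oligo(dT) RT, PCR, fluorescent primer extension, capillary electrophoresis. Upward direction vs DMSO control.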

[5] = read-out: E-selectin (Homo sapiens) (UniProt P16581); assay: BSK_3C_Eselectin: BioMAP Diversity Plus: 3C Assay for Eselectin Biomarker Activity (AID 2283015); details: primary human endothelial cells (HUVEC); actives raise or lower the signal
Outline: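 HUVEC, 3C stimulation; compound exposure 24 h; E-selectin by ELISA; gain- or loss-of-signal fitted bidirectionally vs DMSO baseline.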

[6] = read-out: Interleukin-1 alpha (IL1a), IL1A (gene 3552); assay: BSK_BE3C_IL1a: BioMAP Diversity Plus: BE3C Assay for Interleukin-1 alpha (IL1a) Biomarker Activity (AID 2283016); details: primary human bronchial epithelial cells; actives raise or lower the signal
Outline: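 Measured in human lung primary bronchial epithelial cells: IL-1a by ELISA at 24 h after dosing, with bidirectional fitting against DMSO.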

[7] = read-out: Monocyte Chemoattractant Protein-1 (MCP1), CCL2 (gene 6347); assay: BSK_4H_MCP1: BioMAP Diversity Plus: 4H Assay for Monocyte Chemoattractant Protein-1 (MCP1) Biomarker Activity (AID 2283018); details: primary human endothelial cells (HUVEC); actives raise or lower the signal
Outline: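 Primary human umbilical vein endothelium is exposed to chemical for 24 h before MCP-1 is assayed by ELISA. Concentration-response fitted bidirectionally relative to DMSO.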

[8] = read-out: Human Leukocyte Antigen - DR isotype (HLADR), HLA-DRA (gene 3122); assay: BSK_3C_HLADR: BioMAP Diversity Plus: 3C Assay for Human Leukocyte Antigen - DR isotype (HLADR) Biomarker Activity (AID 2283019); details: primary human endothelial cells (HUVEC); actives raise or lower the signal
Outline: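 HUVEC, 3C stimulation, 24 h post-dose; HLA-DR by ELISA; bidirectional curve fit vs DMSO baseline; gain or loss of signal scored.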

[9] = read-out: Interleukin-8 (IL8), CXCL8 (gene 3576); assay: BSK_3C_IL8: BioMAP Diversity Plus: 3C Assay for Interleukin-8 (IL8) Biomarker Activity (AID 2283020); details: primary human endothelial cells (HUVEC); actives raise or lower the signal
Outline: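 Using DMSO-treated wells as the baseline, bidirectional curve fitting was applied to ELISA-measured IL-8 from human umbilical vein endothelial cultures sampled 24 h after compound addition.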

[10] = read-out: Monokine induced gamma interferon (MIG), CXCL9 (gene 4283); assay: BSK_3C_MIG: BioMAP Diversity Plus: 3C Assay for Monokine induced gamma interferon (MIG) Biomarker Activity (AID 2283021); details: primary human endothelial cells (HUVEC); actives raise or lower the signal;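 on AC50: MIG protein level measured by immunoassay in the treated endothelial cultures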
Outline: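 ELISA-measured MIG in dosed HUVEC 3C cultures at 24 h, analysed by bidirectional fitting with DMSO defining baseline activity.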

[11] = molecular target: human Vitamin D Receptor (VDR), VDR (gene 7421) (UniProt P11473); assay: ATG_VDR_TRANS: Attagene TRANS-FACTORIAL HepG2 Assay for human Vitamin D Receptor (VDR) (AID 2283022; active means hit-call score of the fitted dose curve at least 0.9, where 1 is the maximum)
Outline: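 RT-PCR/capillary electrophoresis read-out of reporter mRNA induction in transiently transfected HepG2; 24 h dosing; chimeric NR-Gal4 (TRANS format); gain-of-signal fit against DMSO baseline.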

[12] = BSK_3C_SRB: Viability Assessment in the BioMAP Diversity Plus: 3C Assay (AID 2283023); details: primary human endothelial cells (HUVEC);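 further: cells read 24 h after compound dosing; fitted both ways against DMSO so a hit may be signal rise or drop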
Outline: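 HUVEC, 24 h post-dose; 10% TCA fix, 0.1% SRB stain, A560 nm. Bidirectional curve fit vs DMSO negative control.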

[13] = BSK_3C_Vis: BioMAP Diversity Plus: 3C Assay for Morphology Visualization (AID 2283025); details: primary human endothelial cells (HUVEC);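 further: fitted both ways so gain or loss versus DMSO counts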;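 on AC50: light microscopy image of cell morphology used as background control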
Outline: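 Light-microscopy morphology readout, 24 h exposure, human primary umbilical vein endothelium; analysed relative to DMSO with bidirectional fitting.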

[14] = read-out: Pselectin, SELP (gene 6403); assay: BSK_4H_Pselectin: BioMAP Diversity Plus: 4H Assay for Pselectin Biomarker Activity (AID 2283026); details: primary human endothelial cells (HUVEC); actives raise or lower the signal
Outline: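 Bidirectional fits against DMSO gave the endpoint. Cells: primary human umbilical vein endothelium, chemical-treated for 24 h before ELISA detection of P-selectin.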

[15] = BSK_4H_SRB: Viability Assessment in the BioMAP Diversity Plus: 4H Assay (AID 2283027); details: primary human endothelial cells (HUVEC);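 further: cells exposed to compound for 24 h before staining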;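 on AC50: curves fitted both ways versus DMSO so AC50 may be loss or gain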
Outline: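 Cytotoxicity readout: sulforhodamine B (0.1%) staining of total protein after 10% TCA fixation, measured at 560 nm in human umbilical vein endothelium at 24 h. DMSO set the baseline; fitting was bidirectional.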

[16] = BSK_BE3C_SRB: Viability Assessment in the BioMAP Diversity Plus: BE3C Assay (AID 2283028); details: primary human bronchial epithelial cells;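 on AC50: fitted both ways so AC50 may mark signal gain or loss versus DMSO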
Outline: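 Primary human bronchial epithelium; chemical dosing, 24 h; 10% TCA fix, 0.1% SRB stain, A560; bidirectional fit vs DMSO baseline.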

[17] = read-out: Thrombomodulin, THBD (gene 7056); assay: BSK_3C_Thrombomodulin: BioMAP Diversity Plus: 3C Assay for Thrombomodulin Biomarker Activity (AID 2283029); details: primary human endothelial cells (HUVEC); actives raise or lower the signal
Outline: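 In a multiplexed primary-cell system, human umbilical vein endothelium received chemical and was assayed 24 h later for thrombomodulin by ELISA. Parallel cultures were SRB-stained (0.1% SRB after 10% TCA fixation, read at 560 nm) to flag cytotoxicity.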

[18] = molecular target: human Retinoid X Receptor beta (RXRb), RXRB (gene 6257) (UniProt P28702); assay: ATG_RXRb_TRANS: Attagene TRANS-FACTORIAL HepG2 Assay for human Retinoid X Receptor beta (RXRb) (AID 2283013; active means hit-call score of the fitted dose curve at least 0.9, where 1 is the maximum)
Outline: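 After a 24 h incubation with test chemical, transfected HepG2 cells carrying NR-Gal4 fusions and GAL4-UAS reporter transcription units yield RNA whose reporter cDNA is FAM-labelled, HpaI-cut and sized by capillary electrophoresis; increases over DMSO are scored.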

[19] = read-out: Matrix Metallopeptidase 1 (MMP1), MMP1 (gene 4312); assay: BSK_BE3C_MMP1: BioMAP Diversity Plus: BE3C Assay for Matrix Metallopeptidase 1 (MMP1) Biomarker Activity (AID 2283024); details: primary human bronchial epithelial cells; actives raise or lower the signal
Outline: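 In this multiplexed primary-cell system, human bronchial epithelium received chemicals for 24 h before an ELISA for MMP1. Values reflect bidirectional fits normalised to the DMSO baseline.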

[20] = read-out: Monocyte Chemoattractant Protein-1 (MCP1), CCL2 (gene 6347); assay: BSK_3C_MCP1: BioMAP Diversity Plus: 3C Assay for Monocyte Chemoattractant Protein-1 (MCP1) Biomarker Activity (AID 2283017); details: primary human endothelial cells (HUVEC); actives raise or lower the signal
Outline: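 HUVEC, 3C system; 24 h chemical exposure; MCP-1 by ELISA; bidirectional curve fit vs DMSO baseline.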

Measured: AC50

Chain of human Vitamin D Receptor (VDR), VDR (gene 7421) (P11473 whole entry, looked up, the tested form may be a part): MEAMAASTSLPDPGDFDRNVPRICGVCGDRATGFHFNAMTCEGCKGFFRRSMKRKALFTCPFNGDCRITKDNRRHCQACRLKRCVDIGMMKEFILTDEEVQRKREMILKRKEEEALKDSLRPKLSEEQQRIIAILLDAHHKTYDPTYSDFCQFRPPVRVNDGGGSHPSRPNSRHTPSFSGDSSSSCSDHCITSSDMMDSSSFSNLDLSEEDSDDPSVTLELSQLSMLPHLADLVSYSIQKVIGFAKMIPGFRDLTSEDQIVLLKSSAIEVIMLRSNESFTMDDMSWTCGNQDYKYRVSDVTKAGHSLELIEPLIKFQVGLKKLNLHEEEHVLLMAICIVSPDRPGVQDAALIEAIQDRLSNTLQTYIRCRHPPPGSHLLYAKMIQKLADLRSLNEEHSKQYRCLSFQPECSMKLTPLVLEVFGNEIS
Chain of human RAR-related Orphan Receptor gamma (RORg), RORC (gene 6097) (P51449 whole entry, looked up, the tested form may be a part): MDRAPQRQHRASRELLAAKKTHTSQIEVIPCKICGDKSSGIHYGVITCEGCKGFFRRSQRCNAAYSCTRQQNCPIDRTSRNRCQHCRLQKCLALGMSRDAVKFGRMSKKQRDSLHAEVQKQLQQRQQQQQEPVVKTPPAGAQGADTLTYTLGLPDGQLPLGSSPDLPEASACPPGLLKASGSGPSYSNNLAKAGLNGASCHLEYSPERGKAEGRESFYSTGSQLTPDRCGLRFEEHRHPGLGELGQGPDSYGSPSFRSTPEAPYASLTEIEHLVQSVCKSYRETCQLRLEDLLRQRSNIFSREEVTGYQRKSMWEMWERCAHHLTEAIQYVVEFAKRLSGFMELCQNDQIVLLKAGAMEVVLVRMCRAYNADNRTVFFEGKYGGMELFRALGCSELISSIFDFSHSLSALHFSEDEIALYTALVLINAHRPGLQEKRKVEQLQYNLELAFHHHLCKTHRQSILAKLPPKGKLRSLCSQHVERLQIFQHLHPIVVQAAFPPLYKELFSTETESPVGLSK
Chain of Retinoic acid receptor RXR-alpha (Homo sapiens) (P19793 whole entry, looked up, the tested form may be a part): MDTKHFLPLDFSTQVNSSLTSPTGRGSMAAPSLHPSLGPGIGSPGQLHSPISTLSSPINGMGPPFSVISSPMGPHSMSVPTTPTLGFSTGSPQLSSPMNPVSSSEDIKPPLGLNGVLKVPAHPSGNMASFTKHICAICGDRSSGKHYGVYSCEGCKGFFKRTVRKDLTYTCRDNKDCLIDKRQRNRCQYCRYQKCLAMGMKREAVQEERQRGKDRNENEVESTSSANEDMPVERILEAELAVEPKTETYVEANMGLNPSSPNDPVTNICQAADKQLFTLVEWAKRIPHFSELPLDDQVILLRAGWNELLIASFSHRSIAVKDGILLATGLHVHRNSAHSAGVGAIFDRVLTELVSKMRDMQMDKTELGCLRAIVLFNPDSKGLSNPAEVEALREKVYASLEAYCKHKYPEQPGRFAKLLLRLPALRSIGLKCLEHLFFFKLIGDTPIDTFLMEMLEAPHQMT
Chain of E-selectin (Homo sapiens) (P16581 whole entry, looked up): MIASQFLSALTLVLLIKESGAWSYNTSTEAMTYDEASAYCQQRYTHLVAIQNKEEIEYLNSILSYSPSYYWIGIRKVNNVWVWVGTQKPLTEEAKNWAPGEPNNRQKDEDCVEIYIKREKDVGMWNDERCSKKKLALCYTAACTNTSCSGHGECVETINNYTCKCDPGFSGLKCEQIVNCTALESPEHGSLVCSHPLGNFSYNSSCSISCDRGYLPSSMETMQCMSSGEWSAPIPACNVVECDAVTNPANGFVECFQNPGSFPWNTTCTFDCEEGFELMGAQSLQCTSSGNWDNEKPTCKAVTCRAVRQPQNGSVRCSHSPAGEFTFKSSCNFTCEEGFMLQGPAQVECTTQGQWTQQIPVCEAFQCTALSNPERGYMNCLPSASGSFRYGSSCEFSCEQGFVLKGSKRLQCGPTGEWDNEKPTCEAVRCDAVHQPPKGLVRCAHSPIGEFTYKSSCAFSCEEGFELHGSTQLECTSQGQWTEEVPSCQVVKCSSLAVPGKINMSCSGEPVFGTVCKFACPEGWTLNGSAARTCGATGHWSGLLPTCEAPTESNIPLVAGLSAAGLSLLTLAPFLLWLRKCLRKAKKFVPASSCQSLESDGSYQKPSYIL
Chain of human Thyroid Receptor alpha (THRa1), THRA (gene 7067) (P10827 whole entry, looked up, the tested form may be a part): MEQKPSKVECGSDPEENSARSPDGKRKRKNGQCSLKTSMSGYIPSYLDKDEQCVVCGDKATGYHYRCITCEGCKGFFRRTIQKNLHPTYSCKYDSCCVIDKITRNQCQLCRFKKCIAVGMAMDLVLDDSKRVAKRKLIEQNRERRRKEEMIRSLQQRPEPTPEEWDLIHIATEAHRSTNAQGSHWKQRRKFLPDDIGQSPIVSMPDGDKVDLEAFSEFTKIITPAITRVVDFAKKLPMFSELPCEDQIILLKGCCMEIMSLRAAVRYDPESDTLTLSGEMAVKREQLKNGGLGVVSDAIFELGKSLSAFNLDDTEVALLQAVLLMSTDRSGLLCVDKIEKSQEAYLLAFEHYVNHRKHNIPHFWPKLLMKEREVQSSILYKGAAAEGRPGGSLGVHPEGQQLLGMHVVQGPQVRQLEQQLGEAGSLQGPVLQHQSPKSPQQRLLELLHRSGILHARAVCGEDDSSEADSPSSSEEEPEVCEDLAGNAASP
Chain of human Retinoid X Receptor beta (RXRb), RXRB (gene 6257) (P28702 whole entry, looked up, the tested form may be a part): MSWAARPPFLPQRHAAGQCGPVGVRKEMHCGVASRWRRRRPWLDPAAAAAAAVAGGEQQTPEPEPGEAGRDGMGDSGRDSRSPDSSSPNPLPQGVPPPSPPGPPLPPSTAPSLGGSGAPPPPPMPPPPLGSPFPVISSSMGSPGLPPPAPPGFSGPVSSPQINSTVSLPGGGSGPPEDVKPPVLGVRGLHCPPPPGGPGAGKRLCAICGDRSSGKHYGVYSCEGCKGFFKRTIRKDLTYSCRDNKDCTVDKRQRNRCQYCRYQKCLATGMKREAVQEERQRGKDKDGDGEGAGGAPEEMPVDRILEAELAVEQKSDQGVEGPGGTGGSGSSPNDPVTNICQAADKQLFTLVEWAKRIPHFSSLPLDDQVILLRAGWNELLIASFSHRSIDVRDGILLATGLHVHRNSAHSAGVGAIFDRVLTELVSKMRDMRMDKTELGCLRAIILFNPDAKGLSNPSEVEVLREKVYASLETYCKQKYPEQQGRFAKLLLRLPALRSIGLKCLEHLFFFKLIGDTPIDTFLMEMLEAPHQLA
Chain of human RAR-related Orphan Receptor beta (RORb), RORB (gene 6096) (Q92753 whole entry, looked up, the tested form may be a part): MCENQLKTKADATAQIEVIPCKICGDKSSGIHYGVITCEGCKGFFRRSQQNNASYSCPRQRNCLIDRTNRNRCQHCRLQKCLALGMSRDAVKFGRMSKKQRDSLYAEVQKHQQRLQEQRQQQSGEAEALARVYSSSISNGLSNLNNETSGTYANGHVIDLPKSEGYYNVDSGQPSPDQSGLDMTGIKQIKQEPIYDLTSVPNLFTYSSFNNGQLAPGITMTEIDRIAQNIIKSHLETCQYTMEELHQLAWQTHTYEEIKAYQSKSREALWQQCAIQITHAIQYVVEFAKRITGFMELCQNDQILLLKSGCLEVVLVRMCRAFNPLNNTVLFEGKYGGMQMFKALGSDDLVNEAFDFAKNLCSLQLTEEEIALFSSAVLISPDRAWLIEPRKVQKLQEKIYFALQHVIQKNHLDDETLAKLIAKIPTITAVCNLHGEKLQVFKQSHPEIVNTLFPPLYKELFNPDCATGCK

OCCOc1ccccc1
not listed: [20]
inactive: all other assays above

COc1cc(OC)nc(NC(=O)NS(=O)(=O)c2cc(NC=O)ccc2C(=O)N(C)C)n1
not listed: [1] | [2] | [4] | [11] | [18] | [19] | [20]
inactive: all other assays above

CCOC1Oc2ccc(OS(C)(=O)=O)cc2C1(C)C (centres undefined)
active: [8] 23 µM | [12] 24.1 µM
not listed: [1] | [11] | [18] | [19] | [20]
inactive: all other assays above

C[C@H]1[C@H](c2ccc(Cl)cc2)SC(=O)N1C(=O)NC1CCCCC1
active: [7] 8.84 µM | [8] 21.8 µM | [9] 20 µM | [12] 12.1 µM | [13] 15.2 µM | [15] 20 µM | [16] 15.7 µM
inactive: [18] | [4] | [5] | [6] | [10] | [14] | [17]

O=S1OCC2C(CO1)C1(Cl)C(Cl)=C(Cl)C2(Cl)C1(Cl)Cl (centres undefined)
inactive: [3] | [11] | [17]
active: [5] 34.5 µM | [6] 33.4 µM | [7] 26 µM | [8] 30 µM | [9] 32.7 µM | [10] 36 µM | [12] 20 µM | [13] 16.3 µM | [14] 27.3 µM | [15] 27.7 µM | [16] 20.9 µM

O=C(Nc1ccccc1)Nc1cnns1
active: [8] 36.1 µM
not listed: [1] | [4] | [18] | [19] | [20]
inactive: all other assays above

C#CCN1C(=O)COc2cc(F)c(N3C(=O)C4=C(CCCC4)C3=O)cc21
not listed: [1] | [2] | [18] | [19]
inactive: all other assays above

COc1nn(CSP(=S)(OC)OC)c(=O)s1
active: [8] 36.5 µM
not listed: [1] | [11] | [18] | [19] | [20]
inactive: all other assays above

COC(=O)c1ccccc1S(=O)(=O)NC(=O)Nc1nc(C)nc(OC)n1
not listed: [1] | [2] | [18] | [19]
inactive: all other assays above

O=C(NC(=O)c1c(F)cccc1F)Nc1ccc(OC(F)(F)C(F)OC(F)(F)F)c(Cl)c1 (centres undefined)
active: [5] 12.7 µM | [8] 14 µM
not listed: [1] | [2] | [11] | [18] | [20]
inactive: all other assays above

CC(C)(C)C(O)/C(=C\c1ccc(Cl)cc1Cl)n1cncn1 (centres undefined)
active: [5] 24 µM | [6] 32.9 µM | [7] 22.6 µM | [8] 31.6 µM | [9] 32.2 µM | [12] 27.8 µM | [13] 37.2 µM | [14] 32.1 µM | [15] 15.8 µM
inactive: [3] | [4] | [10] | [11] | [17]

O=[N+]([O-])/N=C1\NCCN1Cc1ccc(Cl)nc1
not listed: [1] | [2] | [18] | [19] | [20]
inactive: all other assays above

CC[C@H](C)[C@H]1O[C@]2(C=C[C@@H]1C)C[C@@H]1C[C@@H](C/C=C(\C)[C@@H](O[C@H]3C[C@H](OC)[C@@H](O[C@H]4C[C@H](OC)[C@@H](O)[C@H](C)O4)[C@H](C)O3)[C@@H](C)/C=C/C=C3\CO[C@@H]4[C@H](O)C(C)=C[C@@H](C(=O)O1)[C@]34O)O2 (tested in a mixture with another compound)
active: [5] 9.55 µM | [6] 9.4 µM | [7] 6.96 µM | [8] 5.8 µM | [9] 6.07 µM | [10] 12.1 µM | [12] 5.58 µM | [13] 3.78 µM | [14] 5.3 µM | [15] 8.22 µM | [16] 4.65 µM | [17] 2.13 µM
inactive: [3] | [4] | [11]

Source: PubChem BioAssay (EPA / NIEHS)
